CHX counter: Cycloheximide Counterscreen for Small Molecule Inhibitors of Shiga Toxin. cell reporter, cycloheximide protein synthesis inhibition counterscreen. max response, %. 300,000 compounds, 12% hits. AID 2314, 2010; in the data active means max response mostly above about 13%, no sharp cut-off; inactive means mostly below about 14%; further: read at 38.3 µM for the half of the compounds with a filed dose; 0% is about no effect
Pf growth 96h: Primary qHTS for delayed death inhibitors of the malarial parasite plastid, 96 hour incubation; P. falciparum luciferase reporter growth, 96 h; Potency, µM (doses to about 28.7 µM), without a hit: at the top dose activity change, negative = inhibition, most hits filed as inhibitors; 320,000 compounds, 6.9% hits; AID 504834, 2011; further: potency means the concentration at half of the fitted maximal effect; on the % scale 0 is the no-effect control and ±100 the full control effect
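Parasite growth measured via integrated firefly luciferase reporter in P. falciparum. Infected erythrocytes at 2% hematocrit, 0.05% parasitemia final were treated 96 hours at 37 C under 5% CO2, and luminescence was read.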
Pf growth 48h: Primary qHTS for delayed death inhibitors of the malarial parasite plastid, 48 hour incubation; P. falciparum luciferase growth in erythrocytes, 48 h; Potency, µM (top dose mostly 28.7 µM), inactives show at the highest dose activity change, negative = inhibition, hits mostly inhibitors; 310,000 compounds, 5.9% hits; AID 504832, 2011; further: potency means the concentration at half of the fitted maximal effect; on the % scale 0 is the no-effect control and ±100 the full control effect
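Growth was read as firefly luciferase luminescence after a 48 h, 37 C, 5% CO2 exposure of compounds to reporter-bearing P. falciparum cultures (0.1% parasitemia, 2% hematocrit final) in Albumax-supplemented RPMI 1640.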
LASV entry inh: qHTS for Inhibitors of binding or entry into cells for Lassa Virus; Potency, µM (highest dose often 37.9 µM), for inactives: at the highest dose activity change, negative = inhibition, hits mostly inhibitors; 300,000 compounds, 1.2% hits; Lassa virus pseudotype entry inhibition, cell reporter; calls by dose curve; tested in HEK293 cells; further: potency means the concentration at half of the fitted maximal effect; on the % scale 0 is the no-effect control and ±100 the full control effect; nearly all actives have a fitted effect of over 50% in size
Shiga toxin inh: A qHTS for Small Molecule Inhibitors of Shiga Toxin; AID 2315, 2010; 290,000 compounds, 9.2% hits; inhibition, % at 38.7 µM; Vero cells, Shiga toxin protein synthesis inhibition reporter; in the data active means inhibition mostly above about 28%, no sharp cut-off; inactive means mostly below about 43%; further: 0% is about no effect
MARV entry inh: qHTS for inhibitors of binding or entry into cells for Marburg Virus | Marburg virus pseudotyped entry inhibition, cell reporter | Potency, µM (highest dose often 37.8 µM), for inactives: at the top dose activity change, negative = inhibition, hits mostly inhibitors | 300,000 compounds, 1.8% hits | AID 540276, 2011; calls by dose curve; tested in HEK293 cells; further: potency means the concentration at half of the fitted maximal effect; on the % scale 0 is the no-effect control and ±100 the full control effect
* = called active by the depositor; i = inactive; ? = inconclusive; nt = no result shown; [ ] = dose if it differs, or a comment. Sampled rows, rich in hits. Any-hit rate of the full collection: about 19%. Unless noted, the call rests on the fitted dose curve; in most records, active means well fitted inhibition curve with a large enough effect; inconclusive means small, poorly fitted or top-dose-only effect, or another doubt; inactive means no such curve, though single readings can be large or run the other way.

SMILES	CHX counter	Pf growth 96h	Pf growth 48h	LASV entry inh	Shiga toxin inh	MARV entry inh
CC1CCN(c2ccc3nnc(CCC(=O)N4CCN(c5ccc(F)cc5)CC4)n3n2)CC1	-2	-17%	5.2µM*	-19%[46.1 µM]	-3	-15%[46.1 µM]
COc1ccccc1-c1c(-c2ccc(OCC(=O)NN)cc2O)n[nH]c1C(F)(F)F	-3	7.4µM*	8.3µM*	-9%	4	?
CCOC(=O)CSc1nc(=O)n2cc(C)ccc2n1	17*	-3%	34%	5%	33	22%[46.1 µM]
Cc1cccc(N(C)S(=O)(=O)c2cc3c(cc2Cl)NC(=O)CO3)c1	nt	nt	nt	16%[46.1 µM]	nt	nt
CCOC(=O)c1nc(NNC(=O)c2ccc([N+](=O)[O-])cc2)sc1C	2	3.3µM*	?	?	8	8.9µM*
Cc1ccc(C2=Nc3ccccc3N=C(c3ccc(F)cc3)C2)c(O)c1	nt	nt	nt	-7%[46.1 µM]	nt	nt
CC(=O)c1ccc(NC(=O)CSc2nnc(C3CC3)n2C)cc1	1	2%	1%	?	13	2%[46.1 µM]
COc1ccc(N2CCC(CNC(=S)Nc3cccc(C)c3)C2)cc1 (stereo unspecified)	-2	83%	13µM*	6%	-4	?
CCOC(=O)CNC(=O)Cn1cnc2c(nnn2-c2ccc(OC)cc2)c1=O	1	40%	-19%	nt	5	nt
C[N+](C)(C)CCN1C(=O)CSC1=O	-3	67%	-5%	5%	-5	7%[46.1 µM]
COc1cccc(C2CC(c3cccs3)=NN2C(=O)CSc2nc3ccccc3s2)c1OC (stereo unspecified)	3	7.4µM*	?	?	13	?
COc1ccc(NC(=O)CCCn2c(=O)oc3ccccc32)cc1Cl	66*	46%	131%	10%	64*	?
N#Cc1ccc(OCc2ccc(C(=O)O)o2)cc1	-3	34%	49%	?	4	14%[46.1 µM]
Cc1ccc(C(O)Cn2cc([N+](=O)[O-])nc2C)cc1 (stereo unspecified)	-2	-1%	2.6µM*	?	-2	?
CC(=O)c1sc(NCc2ccc(C)cc2)nc1C	43*	172%	158%	?	103*	10µM*
CC(C)c1nc(-c2ccc([N+](=O)[O-])cc2)cs1	39*	61%	34%	-2%	56*	?
CC(C)[C@H](N)C(=O)OCCOCn1cnc2c(=O)[nH]c(N)nc21	0	?	0%	nt	-1	nt
Cc1ccccc1NC(=S)N/N=C/c1ccc(O)cc1O	41*	?	0%	?	100*	?
CCc1cc(C(=O)Nc2sc(C)c(CC)c2C#N)no1	nt	nt	nt	-2%[46.1 µM]	nt	16%[46.1 µM]
CCOC(=O)c1ccccc1NC(=O)c1cc2ccccc2o1	6	-18%	-24%	nt	65	nt
Cc1cc(C(=O)Nc2sc3c(c2C#N)CCC(C(C)(C)C)C3)no1 (stereo unspecified)	1	10µM*	nt	-18%	-1	?
Cc1ccc(/C=N/NC(=O)C[n+]2ccccc2)s1	5	21%	23%	3%[46.1 µM]	5	9%[46.1 µM]
COC(=O)N1C(=O)[C@](c2ccccc2)(C(C)C)N1C(=O)OC	9	37%	25%	nt	6	nt
COc1ccc2c(=O)c(C(=O)NCc3ccccc3)c[nH]c2c1	7	?	?	-3%[46.1 µM]	15	-12%[46.1 µM]
O=C(c1ccco1)N1CCN(CC(=O)N2CCCc3c2c(=O)oc2ccc(O)cc32)CC1	-2	14%	-1%	1%	-5	13%
SMILES	CHX counter	Pf growth 96h	Pf growth 48h	LASV entry inh	Shiga toxin inh	MARV entry inh
Cc1cc(N/N=C/c2c(O)ccc3ccccc23)nc(-c2ccccc2O)n1	-2	?	6.6µM*	-17%	-10	-5%
COc1ccc(C(CNC(=O)COc2cccc(C)c2)N2CCCC2)cc1 (stereo unspecified)	nt	13µM*	?	nt	nt	nt
Cc1ccc(N=C2C(=O)Nc3c(C)cccc32)cc1	1	10µM*	1%	nt	-9	nt
Cc1cccc(/C=N/NC(=O)c2ccc(NC(=O)c3ccccc3Cl)cc2)n1	-1	?	14%	18%[46.1 µM]	-10	?
O=c1ccc(Br)c[nH]1	-2	?	34%	3%	-7	1%[46.1 µM]
Cc1nn(Cc2ccccc2Cl)c(Cl)c1/C=C/C(=O)OCC(=O)NC(N)=O	-4	34%	nt	-14%	8	?
O=S(=O)(Nc1ccc(-c2nc3cccnc3s2)cc1)c1cccs1	28*	74%	52%	nt	36	nt
Oc1c(Cl)cc(Cl)cc1/C=C/c1ccc2cccc(O)c2n1	7	-21%	-29%	?	31	?
CN(Cc1ccccc1)C(=O)c1ccc(NC(=O)C2=CSCCO2)cc1	48*	?	4%	nt	44*	nt
CC(C(=O)Nc1ccccc1-c1ccccc1)N1CCN(Cc2ccccc2)CC1 (stereo unspecified)	-3	?	13µM*	?	-13	?
Cc1cc(Cl)c2oc(C(=O)N3CCN(c4cccc(C)n4)CC3)c(C)c2c1	47*	3.7µM*	7%	16%	nt	-2%
c1ccc(C2CCC3(CC2)Oc2ccccc2C2CC(c4cccnc4)=NN23)cc1 (stereo unspecified)	27*	39%	20%	11%	40*	-4%
Oc1cc2c(cc1O)[C@H](c1ccccc1)CNCC2	nt	nt	nt	nt	nt	-15%
Cc1ccccc1NC(=S)Nc1cccc2cnccc12	24*	9.3µM*	5.2µM*	5%	54*	-5%[46.1 µM]
CCCCn1c(N)c(N(CC(C)C)C(=O)c2cc(-c3ccc(OC)c(OC)c3)nc3ccccc23)c(=O)[nH]c1=O	nt	?	1.3µM*	18%[46.1 µM]	nt	-6%
CCOC(=O)C1(CCCc2ccccc2)CCN(C(=O)CCn2cnnn2)CC1	6	38%	-8%	nt	33	nt
COc1ccc(NC(=O)c2c(C)oc3ccc(O)c(CN4CCN(Cc5ccccc5)CC4)c23)cc1Cl	nt	nt	nt	7.9µM*	nt	?
COC(=O)c1c(C)[nH]c(C(=O)COC(=O)Cc2ccc3c(c2)OCCO3)c1C	2	?	-25%	3%	23	1%
O=C(Cc1c(C(=O)O)[nH]c2ccccc12)Nc1ccc2c(c1)OCO2	6	13µM*	?	-2%	16	8%
CC(O)[C@H](NC(=O)C1CCN(C(=O)[C@H](Cc2ccccc2)NC(=O)OC(C)(C)C)CC1)C(=O)O (stereo partly specified)	-4	31%	6%	nt	-6	nt
Cc1ccc(NC(=O)c2ccc(-c3ccccc3)s2)cc1	nt	nt	nt	2%[46.1 µM]	nt	9%[46.1 µM]
CC(=NNc1ccccc1)C(C)=NNc1ccccc1	nt	nt	nt	-4%	nt	2%
Cc1cccc(OCC(=O)NCc2nc(-c3ccccc3)no2)c1	0	?	-1%	nt	1	nt
CC(=O)Oc1oc(-c2ccccc2)nc1/C=N/c1ccccn1	47*	?	117%	-1%	87*	-18%
Cc1ccccc1N(CC(=O)N/N=C/c1ccccc1Cl)C(=O)c1ccccc1	-1	nt	25%	18%	25	0%

Screening data (PubChem BioAssay)
